{"source": "PubChem BioAssay (EPA / NIEHS)", "note": "Activity calls are given as the source filed them. Rule for the calls: active = hit-call score of the fitted dose curve at least 0.9, where 1 is the maximum; inactive = score below 0.9."}
{"target": "Heat shock factor protein 1 (Homo sapiens) (UniProt Q00613)", "sequence (Q00613 whole entry, looked up)": "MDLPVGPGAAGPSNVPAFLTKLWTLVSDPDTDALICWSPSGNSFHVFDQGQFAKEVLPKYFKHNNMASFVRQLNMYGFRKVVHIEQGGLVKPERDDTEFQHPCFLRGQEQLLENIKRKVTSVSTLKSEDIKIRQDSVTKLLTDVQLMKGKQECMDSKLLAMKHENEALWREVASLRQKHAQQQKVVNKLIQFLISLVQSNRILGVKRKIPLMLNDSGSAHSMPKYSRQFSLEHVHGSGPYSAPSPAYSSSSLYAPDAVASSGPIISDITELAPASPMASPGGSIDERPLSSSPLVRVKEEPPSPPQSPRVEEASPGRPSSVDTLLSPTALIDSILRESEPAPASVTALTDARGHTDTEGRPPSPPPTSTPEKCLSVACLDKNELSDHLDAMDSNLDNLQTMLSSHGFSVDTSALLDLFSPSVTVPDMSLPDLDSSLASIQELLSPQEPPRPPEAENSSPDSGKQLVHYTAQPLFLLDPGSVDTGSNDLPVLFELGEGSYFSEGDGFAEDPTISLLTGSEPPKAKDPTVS", "assay": "ATG_HSE_CIS: Attagene CIS-FACTORIAL HepG2 Assay for human Heat Shock Transcription Factor 1 (HSE) (AID 2282953)", "conditions": "HepG2 HSE cis-reporter, Attagene RNA transcription; actives raise or lower the signal", "procedure": "ATG_CIS is a cell-based, multiplexed-readout assay that uses HepG2, a human liver cell line, with measurements taken at 24 hours after chemical dosing in a 24-well plate.ATG_HSE_CIS is one of 52 assay component(s) measured or calculated from the ATG_CIS assay. It is designed to make measurements of mRNA induction, a form of inducible reporter, as detected with fluorescence intensity signals by Reverse transcription polymerase chain reaction (RT-PCR) and Capillary electrophoresis technology.Data from the assay component ATG_HSE_CIS was analyzed into 1 assay endpoint. This assay endpoint, ATG_HSE_CIS, was analyzed with bidirectional fitting relative to DMSO as the negative control and baseline of activity. Using a type of inducible reporter, measures of mRNA for gain or loss-of-signal activity can be used to understand the reporter gene at the transcription factor-level as they relate to the gene HSF1. Furthermore, this assay endpoint can be referred to as a primary readout, because this assay has produced multiple assay endpoints where this one serves a reporter gene function. To generalize the intended target to other relatable targets, this assay endpoint is annotated to the dna binding intended target family, where the subfamily is heat shock protein.\nHuman liver HepG2 cells are transiently transfected with multiple reporter transcription units (MRTUs) in 6-well plates using FuGene 6 reagent (Roche; 3 ml FuGene/1 mg DNA). The MRTU constructs are regulated by a cis-regulating element (promoter). […] A major difference between the CIS and TRANS system is that in CIS activities of endogenous TFs are measured, whereas the TRANS assay evaluates changes in activities of exogenous, chimeric NR-Gal4 proteins. […] At the end of 24 hour incubation, total RNA was isolated using TriZol reagent (Invitrogen). The isolated RNA is then reverse-transcribed using oligo(dT) primer and Mo-MLV reverse transcriptase (Invitrogen) with DNAse I (Ambion) treatment for 30 min. The one-tenth of the produced cDNA was amplified by PCR using Taq DNA polymerase (Invitrogen) and two reporter sequence-specific primers. The PCR products were fluorescently labeled by primer extension with 6-arboxyfluorescein (6-FAM) 5'-labeled reporter sequence-specific primer (2 min at 95 C, 20 s at 68 C and 10 min at 72 C) and these products were digested with 5U of HpaI (New England Biolabs) for 2h at 37 C. The fragments were purified using Qiaquick PCR columns (Qiagen), analyzed on an ABI 3130xL genetic analyzer (Applied Biosystems) with peak positions identified by using a set of X-rhodamine (ROX)-labeled MapMarker1000 molecular weight standards (BioVentures). The raw capillary electrophoresis data was processed using Attagraph software (Attagene)."}
{"smiles": "COP(=O)(OC)OC(Br)C(Cl)(Cl)Br", "note": "(stereo not given)", "outcome": "inactive"}
{"smiles": "CN(C)C(=O)Nc1cccc(C(F)(F)F)c1", "outcome": "inactive"}
{"smiles": "O=C(O)c1cc(Oc2ccc(C(F)(F)F)cc2Cl)ccc1[N+](=O)[O-]", "outcome": "inactive"}
{"smiles": "CCOP(=S)(OCC)Oc1ccc([N+](=O)[O-])cc1", "outcome": "inactive"}
{"smiles": "CCOP(=S)(OCC)SCCSCC", "outcome": "inactive"}
{"smiles": "S=C1NCCN1", "outcome": "inactive"}
{"smiles": "CN(C)NC(=O)CCC(=O)O", "outcome": "inactive"}
{"smiles": "CCCSP(=O)(OCC)Oc1ccc(Br)cc1Cl", "note": "(stereo not given)", "outcome": "inactive"}
{"smiles": "CNC(=O)ON=C(SC)C(=O)N(C)C", "outcome": "inactive"}
{"smiles": "Cc1nn(-c2cc(NS(C)(=O)=O)c(Cl)cc2Cl)c(=O)n1C(F)F", "outcome": "inactive"}
{"smiles": "CCCCN(CC)c1c([N+](=O)[O-])cc(C(F)(F)F)cc1[N+](=O)[O-]", "outcome": "inactive"}
{"smiles": "CCCCSP(=O)(SCCCC)SCCCC", "outcome": "inactive"}
{"smiles": "CON=C(C(=O)OC)c1ccccc1CON=C(C)c1cccc(C(F)(F)F)c1", "AC50": "24.1 µM (active)"}
{"smiles": "COc1ccc(C(=CC(=O)N2CCOCC2)c2ccc(Cl)cc2)cc1OC", "outcome": "inactive"}
{"smiles": "N#CSCSC#N", "outcome": "inactive"}
{"smiles": "CCCSP(=O)(OCC)SCCC", "outcome": "inactive"}
{"smiles": "FC(F)C(F)(F)OCC(Cn1cncn1)c1ccc(Cl)cc1Cl", "note": "(stereo not given)", "AC50": "81.4 µM (active)"}
{"smiles": "CC1=NNC(=O)N(/N=C/c2cccnc2)C1", "outcome": "inactive"}
{"smiles": "CCC(=O)Nc1ccc(Cl)c(Cl)c1", "outcome": "inactive"}
{"smiles": "COP(=O)(OC)SCn1c(=O)oc2cc(Cl)cnc21", "outcome": "inactive"}
{"smiles": "CCCCOC(=O)c1ccccc1C(=O)O", "outcome": "inactive"}
{"smiles": "Cc1cc(C2CC2)nc(Nc2ccccc2)n1", "outcome": "inactive"}
{"smiles": "CCOP(=S)(OCC)Oc1cc(C)nc(C(C)C)n1", "outcome": "inactive"}
{"smiles": "C[Si](Cn1cncn1)(c1ccc(F)cc1)c1ccc(F)cc1", "AC50": "85.6 µM (active)"}
{"smiles": "COc1cc(OC)nc(Sc2cccc(Cl)c2C(=O)O)n1", "outcome": "inactive"}
{"smiles": "CCc1cnc(C2=NC(C)(C(C)C)C(=O)N2)c(C(=O)O)c1", "note": "(stereo not given)", "outcome": "inactive"}
{"smiles": "CCOP(=S)(OCC)OC(Cl)C(Cl)(Cl)Cl", "note": "(stereo not given)", "outcome": "inactive"}
{"smiles": "Nc1c(Cl)cc([N+](=O)[O-])cc1Cl", "outcome": "inactive"}
{"smiles": "C#CCC1=C(C)C(OC(=O)C2C(C=C(C)C)C2(C)C)CC1=O", "note": "(stereo not given)", "AC50": "74.8 µM (active)"}
{"smiles": "CC(C1CC1)C(O)(Cn1cncn1)c1ccc(Cl)cc1", "note": "(stereo not given)", "outcome": "inactive"}
{"smiles": "CC(C)N(C(=O)SCC(Cl)=C(Cl)Cl)C(C)C", "outcome": "inactive"}
{"smiles": "O=c1ccc(=O)[nH][nH]1", "outcome": "inactive"}
{"smiles": "COP(=O)(OC)C(O)C(Cl)(Cl)Cl", "note": "(stereo not given)", "outcome": "inactive"}
{"smiles": "CSc1nnc(C(C)(C)C)c(=O)n1N", "outcome": "inactive"}
{"smiles": "CCc1cccc(CC)c1N(COC)C(=O)CCl", "outcome": "inactive"}
{"smiles": "COP(=O)(NC(C)=O)SC", "note": "(stereo not given)", "outcome": "inactive"}
{"smiles": "CCOP(=O)(OCC)Oc1cc(C)nc(C(C)C)n1", "outcome": "inactive"}
{"smiles": "CSc1nc(NC(C)C)nc(NC(C)C)n1", "outcome": "inactive"}
{"smiles": "Nc1nc(N)nc(NC2CC2)n1", "outcome": "inactive"}
{"smiles": "C[N+]1(C)CCCCC1", "outcome": "inactive"}
